Results taken from PubChem BioAssay AID1159580 (chemical genetic matrix, 2015).
Where “and” joins values, the source holds several entries; their conditions need not be identical. Equal values may be shown once. Hit rate of the full screen: of about 5,500 compounds, about 2,000 (36%) were called active. Not shown: some 18% with an inconclusive outcome. Cut-off read from the data, not from the text of the source: active = normalized growth mostly below about 0.91 (no sharp cut-off); inconclusive = no clear call, values can overlap the other calls; inactive = mostly above about 0.92. The list shows a part of the results.

Assay: chemical genetic growth profiling, strain panel (AID 1159580);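 note: tested at 20 µM; growth read once vehicle control cultures reached saturation at 30 °C; 1 = growth at the plate median or of vehicle wells; lower values mean less growth of the strain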
Details: S. cerevisiae deletion strains, growth OD

Measured: normalized growth

O=C(O[C@@H]1Cc2c(O)cc(O)cc2O[C@@H]1c1cc(O)c(O)c(O)c1)c1cc(O)c(O)c(O)c1
0.148 (active) and 1.01 (inactive): locus YJL095W, strain BCK1, stronger effect = lower value
inactive: locus YBR021W, strain FUR4, stronger effect = lower value 1.01 | locus YBR171W, strain sec66, stronger effect = lower value 0.976 | locus YCL016C, strain dcc1, stronger effect = lower value 0.934 | locus YCL069W, strain vba3, stronger effect = lower value 0.94 | locus YCR088W, strain abp1, stronger effect = lower value 1.01 | locus YDL005C, strain med2, stronger effect = lower value 0.994 | locus YDL040C, strain nat1, stronger effect = lower value 0.979 | locus YDL185W, strain tfp1, stronger effect = lower value 0.994 | locus YDR001C, strain nth1, stronger effect = lower value 1 | locus YDR101C, strain arx1, stronger effect = lower value 0.966 | locus YDR159W, strain sac3, stronger effect = lower value 1.02 | locus YDR195W, strain ref2 0.905 | locus YDR318W, strain mcm21, stronger effect = lower value 0.951 | locus YDR392W, strain spt3, stronger effect = lower value 0.931 | locus YEL061C, strain CIN8 (second series), stronger effect = lower value 0.982 | locus YER016W, strain bim1, stronger effect = lower value 0.978 | locus YER110C, stronger effect = lower value 1.03 | locus YER155C, strain BEM2 (second series), stronger effect = lower value 0.893 | locus YER155C, strain BEM2, stronger effect = lower value 0.955 | locus YGL078C, strain dbp3, stronger effect = lower value 1.01 | locus YGL167C, strain pmr1, stronger effect = lower value 0.981 | locus YGL227W, strain vid30, stronger effect = lower value 1.02 | locus YGL240W, strain doc1, stronger effect = lower value 0.961 | locus YGR078C, strain PAC10, stronger effect = lower value 0.865 | locus YGR252W, strain gcn5, stronger effect = lower value 0.864 | locus YHR079C, strain IRE1 (second series), stronger effect = lower value 0.999 | locus YHR079C, strain IRE1, stronger effect = lower value 1.03 | locus YHR094C, strain hxt1, stronger effect = lower value 1.01 | locus YIL125W, strain kgd1, stronger effect = lower value 1 | locus YIR030C, strain dcg1, stronger effect = lower value 0.999 | locus YJL092W, strain hpr5, stronger effect = lower value 0.986 | locus YJL115W, strain asf1, stronger effect = lower value 0.988 | locus YJL129C, strain trk1, stronger effect = lower value 1.02 | locus YJL154C, strain vps35, stronger effect = lower value 0.992 | locus YJL168C, strain set2, stronger effect = lower value 0.998 | locus YJR066W, strain TOR1, stronger effect = lower value 0.936 | locus YKL009W, strain mrt4, stronger effect = lower value 1.04 | locus YKL068W, stronger effect = lower value 1 | locus YKL085W, strain MDH1 (second series), stronger effect = lower value 1.01 | locus YKL085W, strain MDH1, stronger effect = lower value 1.01 | locus YKL160W, strain elf1, stronger effect = lower value 0.936 | locus YKR001C, strain vps1, stronger effect = lower value 0.914 | locus YKR026C, strain gcn3, stronger effect = lower value 0.998 | locus YKR091W, strain srl3, stronger effect = lower value 0.996 | locus YLL041C, strain sdh2, stronger effect = lower value 0.962 | locus YLR102C, strain apc9, stronger effect = lower value 1.04 | locus YLR113W, strain HOG1, stronger effect = lower value 1.06 | locus YLR262C, strain YPT6, stronger effect = lower value 0.664 | locus YLR384C, strain iki3, stronger effect = lower value 0.94 | locus YML032C, strain rad52, stronger effect = lower value 1.01 | locus YML120C, strain ndi1, stronger effect = lower value 0.967 | locus YML124C, strain tub3, stronger effect = lower value 1 | locus YMR078C, strain ctf18, stronger effect = lower value 1.01 | locus YMR125W, strain sto1, stronger effect = lower value 1.07 | locus YMR129W, stronger effect = lower value 0.973 | locus YNL183C, strain NPR1, stronger effect = lower value 0.968 | locus YNL248C, strain rpa49, stronger effect = lower value 0.952 | locus YNL250W, strain rad50, stronger effect = lower value 1.02 | locus YNL271C, strain bni1, stronger effect = lower value 1 | locus YNL298W, strain CLA4, stronger effect = lower value 1 | locus YNL307C, strain MCK1, stronger effect = lower value 0.99 | locus YNL322C, strain KRE1 (second series), stronger effect = lower value 1.04 | locus YNR049C, strain mso1, stronger effect = lower value 0.986 | locus YOL012C, strain htz1 0.219 | locus YOL147C, strain pex11, stronger effect = lower value 0.97 | locus YOR136W, strain idh2, stronger effect = lower value 0.966 | locus YOR144C, strain elg1, stronger effect = lower value 0.971 | locus YOR231W, strain MKK1, stronger effect = lower value 1.02 | locus YOR290C, strain snf2, stronger effect = lower value 0.894 | locus YOR316C, strain cot1, stronger effect = lower value 1.02 | locus YPL078C, strain atp4, stronger effect = lower value 0.947 | locus YPL240C, strain hsp82, stronger effect = lower value 0.98 | locus YPL256C, strain CLN2, stronger effect = lower value 1.05 | locus YPR119W, strain clb2, stronger effect = lower value 1.02 | locus YPR141C, strain kar3, stronger effect = lower value 0.995 | locus YPR163C, strain tif3, stronger effect = lower value 1.01 | locus YPR167C, strain met16, stronger effect = lower value 0.951
active: locus YAL021C, strain ccr4, stronger effect = lower value 0.284 | locus YAL026C, strain drs2, stronger effect = lower value 0.781 | locus YAL030W, strain snc1, stronger effect = lower value 0.874 | locus YBL061C, strain skt5, stronger effect = lower value 0.77 | locus YBR009C, strain hhf1, stronger effect = lower value 0.823 | locus YBR023C, strain chs3, stronger effect = lower value 0.746 | locus YBR229C, strain ROT2, stronger effect = lower value 0.889 | locus YBR231C, strain swc5, stronger effect = lower value 0.688 | locus YBR279W, strain paf1, stronger effect = lower value 0.821 | locus YCL011C, strain gbp2, stronger effect = lower value 0.855 | locus YCL029C, strain bik1, stronger effect = lower value 0.866 | locus YCL061C, strain MRC1, stronger effect = lower value 0.913 | locus YDL035C, strain GPR1, stronger effect = lower value 0.333 | locus YDL074C, strain BRE1, stronger effect = lower value 0.576 | locus YDL101C, strain DUN1, stronger effect = lower value 0.385 | locus YDL192W, strain arf1, stronger effect = lower value 0.872 | locus YDR069C, strain doa4, stronger effect = lower value 0.413 | locus YDR137W, strain rgp1, stronger effect = lower value 0.839 | locus YDR162C, strain NBP2, stronger effect = lower value 0.14 | locus YDR297W, strain sur2, stronger effect = lower value 0.832 | locus YDR334W, strain swr1, stronger effect = lower value 0.837 | locus YDR335W, strain msn5, stronger effect = lower value 0.879 | locus YDR388W, stronger effect = lower value 0.929 | locus YDR502C, strain sam2, stronger effect = lower value 0.855 | locus YEL003W, strain gim4, stronger effect = lower value 0.85 | locus YEL037C, strain rad23, stronger effect = lower value 0.905 | locus YER015W, strain faa2, stronger effect = lower value 0.682 | locus YER111C, strain swi4, stronger effect = lower value 0.845 | locus YER167W, strain BCK2, stronger effect = lower value 0.801 | locus YFR010W, strain ubp6, stronger effect = lower value 0.865 | locus YGL086W, strain mad1, stronger effect = lower value 0.776 | locus YGL173C, strain kem1, stronger effect = lower value 0.567 | locus YGL248W, strain PDE1, stronger effect = lower value 0.536 | locus YGL253W, strain hxk2, stronger effect = lower value 0.794 | locus YGR135W, strain pre9, stronger effect = lower value 0.861 | locus YHR013C, strain ard1, stronger effect = lower value 0.663 | locus YHR027C, strain rpn1, stronger effect = lower value 0.52 | locus YHR129C, strain ARP1, stronger effect = lower value 0.586 | locus YHR142W, strain chs7, stronger effect = lower value 0.749 | locus YHR200W, strain rpn10, stronger effect = lower value 0.855 | locus YIL066C, strain RNR3, stronger effect = lower value 0.176 | locus YIL073C, strain SPO22, stronger effect = lower value 0.226 | locus YJL095W, strain BCK1 (second series), stronger effect = lower value 0.882 | locus YJL134W, strain LCB3, stronger effect = lower value 0.914 | locus YJL164C, strain tpk1, stronger effect = lower value 0.808 | locus YJL166W, strain qcr8, stronger effect = lower value 0.744 | locus YJL187C, strain SWE1 (second series), stronger effect = lower value 0.29 | locus YJL187C, strain SWE1, stronger effect = lower value 0.837 | locus YJR043C, strain POL32, stronger effect = lower value 0.317 | locus YJR075W, strain HOC1, stronger effect = lower value 0.704 | locus YKL190W, strain CNB1, stronger effect = lower value 0.26 | locus YLL001W, strain dnm1, stronger effect = lower value 0.897 | locus YLL026W, stronger effect = lower value 0.899 | locus YLR027C, strain aat2, stronger effect = lower value 0.829 | locus YLR039C, strain RIC1, stronger effect = lower value 0.331 | locus YLR058C, strain SHM2, stronger effect = lower value 0.373 | locus YLR221C, strain rsa3, stronger effect = lower value 0.87 | locus YLR258W, strain gsy2, stronger effect = lower value 0.898 | locus YLR262C, strain YPT6 (second series), stronger effect = lower value 0.835 | locus YLR268W, strain sec22, stronger effect = lower value 0.832 | locus YLR320W, strain mms22, stronger effect = lower value 0.877 | locus YLR330W, strain CHS5, stronger effect = lower value 0.776 | locus YLR342W, strain FKS1 (second series), stronger effect = lower value 0.297 | locus YLR342W, strain FKS1, stronger effect = lower value 0.649 | locus YLR357W, strain rsc2, stronger effect = lower value 0.704 | locus YLR370C, strain arc18, stronger effect = lower value 0.89 | locus YLR371W, strain rom2, stronger effect = lower value 0.677 | locus YLR418C, strain cdc73, stronger effect = lower value 0.625 | locus YML016C, strain PPZ1, stronger effect = lower value 0.114 | locus YMR058W, strain fet3, stronger effect = lower value 0.174 | locus YMR205C, strain PFK2, stronger effect = lower value 0.821 | locus YMR223W, strain ubp8, stronger effect = lower value 0.887 | locus YMR231W, strain pep5, stronger effect = lower value 0.496 | locus YMR307W, strain GAS1, stronger effect = lower value 0.429 | locus YNL067W, strain RPL9B, stronger effect = lower value 0.692 | locus YNL071W, strain lat1, stronger effect = lower value 0.878 | locus YNL128W, strain TEP1, stronger effect = lower value 0.13 | locus YNL153C, strain GIM3, stronger effect = lower value 0.665 | locus YNL209W, strain ssb2, stronger effect = lower value 0.44 | locus YNL233W, strain BNI4, stronger effect = lower value 0.651 | locus YNL322C, strain KRE1, stronger effect = lower value 0.26 | locus YNR052C, strain pop2, stronger effect = lower value 0.861 | locus YOL006C, strain TOP1, stronger effect = lower value 0.324 | locus YOR001W, strain rrp6, stronger effect = lower value 0.875 | locus YOR061W, strain CKA2, stronger effect = lower value 0.484 | locus YOR069W, strain VPS5, stronger effect = lower value 0.526 | locus YOR070C, strain gyp1, stronger effect = lower value 0.767 | locus YOR080W, strain dia2, stronger effect = lower value 0.754 | locus YOR083W, strain WHI5, stronger effect = lower value 0.882 | locus YOR106W, strain vam3, stronger effect = lower value 0.316 | locus YOR184W, strain ser1, stronger effect = lower value 0.808 | locus YOR265W, strain rbl2, stronger effect = lower value 0.912 | locus YOR270C, strain vph1, stronger effect = lower value 0.499 | locus YPL051W, strain arl3, stronger effect = lower value 0.539 | locus YPL055C, strain LGE1, stronger effect = lower value 0.249 | locus YPL106C, strain sse1, stronger effect = lower value 0.762 | locus YPL241C, strain CIN2, stronger effect = lower value 0.741 | strain wtn01, stronger effect = lower value 0.832
0.798 (active) and 1.02 (inactive): locus YHR030C, strain SLT2, stronger effect = lower value
